Screening data as filed in PubChem.
G9a inh = G9a (human) methyltransferase inhibition | Q96KQ7 | G9a H3K9 monomethylation, AlphaScreen, 2 h | Potency, µM (highest dose often 102 µM), usual class: inhibitors | actives 8.8% (n = 350,000); also: nearly all actives have a fitted effect of over 75% in size
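Methyltransferase reactions run at room temperature for 2 h (20 nM enzyme, 500 nM biotin-H3K9 peptide, 20 uM SAM) after a 15 min compound preincubation; product detected by AlphaScreen beads and anti-H3K9me1 antibody.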
BAZ2B inh = blocks human BAZ2B. Q9UIF8. AlphaScreen BAZ2B-H3K14Ac peptide displacement. Potency, µM (doses to about 114 µM), actives largely listed as inhibitors. actives 4.4% (n = 360,000); also: nearly all actives have a fitted effect of over 60% in size
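Inhibition is scored as reduced AlphaScreen emission. The BAZ2B/b-H3(5-23)K14Ac complex (50 nM each) in PBS pH 7.4, 0.01% Tween-20 meets compound (up to 110 uM) for 30 min at RT before bead addition.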
12-LOX inh = ALOX12 (human) lipoxygenase inhibition; P18054; purified 12hLO, xylenol orange hydroperoxide absorbance; Potency, µM (highest dose often 108 µM), actives largely listed as inhibitors; actives 1.1% (n = 580,000); AID 1671190
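Hydroperoxide product was detected by ferrous iron/xylenol orange as the 573 to 405 nm absorbance ratio. Arachidonic acid at 40 uM (final) was turned over for 30 min at room temperature by 150 nM human 12hLO, pH 7.0 Hepes buffer, after 15 min compound preincubation.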
HP1b binding inh = inhibitors of HP1-beta chromodomain binding to methylated histone tails; Potency, µM (top dose mostly 114 µM), actives largely listed as inhibitors; AlphaScreen HP1-beta / biotin-H3K9me3 peptide binding; actives 0.56% (n = 390,000); also: nearly all actives have a fitted effect of over 70% in size
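Compound inhibition of the preformed complex between 50 nM HP1-beta and 50 nM biotinylated H3K9me3 peptide was read by AlphaScreen. Buffer was PBS pH 7.4 with 0.01% Tween-20. Incubations ran 30 min at room temperature, with 10 ug/mL donor/acceptor beads.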
PLK1 PBD inh = PLK1 (human) polo-box domain binding inhibition. Plk1 PBD binding of FITC phosphopeptide, fluorescence polarization. Potency, µM, actives largely listed as inhibitors. actives 2.8% (n = 360,000). P53350. AID 720504; also: series mostly up to about 57 µM; nearly all actives have a fitted effect of over 65% in size
JMJD2A Tudor inh = inhibitors of human JMJD2A Tudor domain | O75164 | AlphaScreen JMJD2A-Tudor / H3K4me3 peptide binding | Potency, µM (highest dose often 114 µM), usual class: inhibitors | actives 4.4% (n = 390,000); also: nearly all actives have a fitted effect of over 50% in size
Large screens that a line does not name were inactive. A selection: hits, their analogues and other compounds. The true share with any hit is near 9%. Calls follow the shape of the dose curve; as a rule, active = well fitted curve in the direction sought with a large enough effect; inconclusive = small, poorly fitted or top-dose-only effect, or another doubt; inactive = no such curve, though single readings can be large; an effect the other way counts as inactive or inconclusive.

COc1ccc(CCNC(=O)Cn2nnc3ccccc3c2=O)cc1	G9a inh 71µM
CCC(Sc1ccc2nnc(-c3cccnc3)n2n1)C(=O)O (centres undefined)	G9a inh 50µM
CCc1ccccc1NC(=O)Cn1cc(C(=O)c2ccc(Cl)cc2)c(=O)c2ccc(C)nc21	none (no result: PLK1 PBD inh)
CC(=O)Nc1cc(-c2cccc(NS(C)(=O)=O)c2)cn2c(-c3cccc(C(C)=O)c3)cnc12	none (no result: G9a inh, BAZ2B inh, HP1b binding inh, JMJD2A Tudor inh)
CCOc1ccccc1Oc1coc2cc(OC(=O)c3ccc(C)cc3)ccc2c1=O	none (no result: G9a inh, BAZ2B inh, HP1b binding inh, PLK1 PBD inh, JMJD2A Tudor inh)
Cc1ccc(S(=O)(=O)N2CCN(C(=O)COC(=O)CCOc3cc(C)ccc3C)CC2)c(C)c1	none (no result: G9a inh, BAZ2B inh)
CC(=O)c1ccc(-c2ccc(C(=O)NC3CC(C)(C)NC(C)(C)C3)o2)cc1	G9a inh 39.8µM
Cc1ccc(C2c3[nH]c4ccccc4c3CCN2C(=O)CCC2CCCC2)cc1 (centres undefined)	12-LOX inh inconclusive (no result: PLK1 PBD inh)
COc1ccc(C2=NN3C(C2)c2ccccc2OC32C(=O)N(C)c3ccccc32)cc1 (centres undefined)	G9a inh 25.1µM
Cc1ccc(S(=O)(=O)c2nc(-c3ccc(F)cc3)oc2N2CCOCC2)cc1	G9a inh 35.5µM, 12-LOX inh inconclusive
CC(C)CSC1=NSC2=NC(=O)/C(=C\c3cccs3)C(=N)N12	G9a inh 45µM, BAZ2B inh inconclusive, PLK1 PBD inh inconclusive, JMJD2A Tudor inh inconclusive
COc1ccc(/C=C2\CCCc3c2nc2ccccc2c3C(=O)O)cc1OC	G9a inh 28µM (no result: 12-LOX inh, HP1b binding inh, PLK1 PBD inh, JMJD2A Tudor inh)
CCNc1ccc(Br)cc(C(=O)/C=C/c2ccc3c(c2)OCO3)c1=O	BAZ2B inh 22µM, 12-LOX inh 3.2µM, HP1b binding inh 20µM, PLK1 PBD inh inconclusive, JMJD2A Tudor inh 45µM (no result: G9a inh)
O=C(NCCc1ccc(F)cc1)c1cc([N+](=O)[O-])ccc1N1CCOCC1	none
CC1(C)O[C@@H]2[C@H](O1)[C@@H](COS(=O)(=O)O)O[C@H]2n1c(=S)[nH]c2c(=O)[nH]c(N)nc21	12-LOX inh inconclusive, JMJD2A Tudor inh 20µM
CCOC(=O)c1nsnc1NCCSC(=N)N	G9a inh 8.9µM, 12-LOX inh 45µM, PLK1 PBD inh inconclusive
C=CCn1c(=N)n(CC(=O)c2ccc(Cl)cc2)c2ccccc21	none
COC(=O)c1[nH]c2ccccc2c1NC(=O)CN1CCN(Cc2ccc3c(c2)OCO3)CC1	G9a inh inconclusive, JMJD2A Tudor inh 79µM
Cc1oc2c(C)c3oc(=O)c(CCC(=O)O)c(C)c3cc2c1-c1ccccc1	G9a inh inconclusive, BAZ2B inh inconclusive, PLK1 PBD inh 27µM
CCC(=O)NCCn1c(C)cc2ccccc21	G9a inh 45µM (no result: 12-LOX inh)
COC(=O)C1CCN(C2=C(NS(=O)(=O)c3ccc(Cl)cc3)C(=O)c3ccccc3C2=O)CC1	BAZ2B inh 11µM, HP1b binding inh inconclusive, PLK1 PBD inh 21µM, JMJD2A Tudor inh inconclusive
N#Cc1c(=O)c2nc(NCCCO)ncc2n2c(=O)c3ccccc3[nH]c12	G9a inh 45µM, BAZ2B inh 13µM, JMJD2A Tudor inh 56µM
CCn1cc(/C=C/C(=O)Nc2ccc(C)cc2Br)cn1	none
Cc1cc(N(CCO)CCO)nc(-n2nc(C)cc2C)n1	G9a inh 40µM, JMJD2A Tudor inh inconclusive
CCOC(=O)COc1ccc(/C=C2/C(=O)NN(c3ccc(F)cc3)C2=O)cc1OC	PLK1 PBD inh 26.7µM, JMJD2A Tudor inh inconclusive
CCN(CC)CCN1C(=O)C(=O)/C(=C(/O)c2c(C)[nH]c(C(=O)OC)c2C)C1c1ccccc1 (centres undefined)	none
NC(=O)N/N=C/c1cn(-c2ccccc2)nc1-c1cccnc1	G9a inh inconclusive (no result: 12-LOX inh)
Cc1ccc(S(=O)(=O)c2nc(S(C)(=O)=O)sc2N2CCOCC2)cc1	none
Cc1cccc(C)c1NC(=O)COc1ccccc1C(=O)Nc1ccc(Br)cn1	none
CCOCCCn1c(=S)[nH]c2cc(C(=O)NCCOC)ccc2c1=O	G9a inh inconclusive, BAZ2B inh inconclusive, JMJD2A Tudor inh 40µM
c1cncc(-c2nnc3n2CCN(Cc2cccc4ccccc24)C3)c1	none (no result: G9a inh, BAZ2B inh, HP1b binding inh, PLK1 PBD inh, JMJD2A Tudor inh)
CCOCCCNC(=O)C(c1ccccc1)N(Cc1cccs1)C(=O)c1ccccc1O (centres undefined)	none
CCCOc1ccc(C2/C(=C(\O)c3c(C)[nH]c(C(=O)OC)c3C)C(=O)C(=O)N2CCN(C)C)cc1 (centres undefined)	G9a inh inconclusive, JMJD2A Tudor inh inconclusive
O=C(CSc1nc2ccsc2c(=O)n1CC1CCC(C(=O)O)CC1)c1ccc(Cl)cc1 (centres undefined)	G9a inh 56µM, JMJD2A Tudor inh 79µM (no result: BAZ2B inh)
Cc1cc2c(cc1C)NC(CC(=O)Nc1cccc(C)c1C)C(=O)N2 (centres undefined)	none (no result: PLK1 PBD inh)
O=C(c1cccc(Cl)c1)N1CCN(C2CCCCCC2)CC1	G9a inh 20µM, BAZ2B inh 45µM, 12-LOX inh inconclusive, HP1b binding inh 25µM, JMJD2A Tudor inh 7.9µM
O=C(CN1CCN(C(=O)CNC(=O)c2ccc3c(c2)OCO3)CC1)Nc1ccc(F)cc1	none
